Results on 50 compounds are retold here after PubChem BioAssay AID651558 (National Center for Advancing Translational Sciences (NCATS), 2012).

SMILES strings stand for the structures. In all, about 1,200 compounds went through this assay and about 480 (40%) were called active. About 29% were inconclusive and are not listed. The call rests on the fitted dose curve; in most records, active means well fitted inhibition curve with a large enough effect; inconclusive means small, poorly fitted or top-dose-only effect; inactive means no such curve, though single readings can be large or run the other way. This is one part of the list.
On the % scale 0 is the no-effect control and ±100 the full control effect; potency means the concentration at half of the fitted maximal effect.

The experiment in a line: qHTS Assay to Find Inhibitors of Chronic Active B-Cell Receptor Signaling: Hit Validation in Primary Screen. Further: nearly all actives have a fitted effect of over 75% in size. The note with it: ABC-DLBCL IkB-luc/CBR ratio luminescence, 4 h; series mostly up to 46.1 µM; activity change, negative = inhibition: at the top concentration. Summed up: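 Concentration series (3 nM to 46 uM) tested on TMD8 cells induced with doxycycline for 4 h. Filter-corrected green (IkBa fusion) over red (unfused) luciferase signal; Data were normalised to 10 uM MG-132 and untreated cell wells.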
For orientation: Quantitative high-throughput screening tests each substance at several concentrations.
Turning to `O=C(NN=C1CCCC1)c1n[nH]c2c1CCC2`, the “activity change, negative = inhibition” value was -10.7% (inactive).
Same read-out and setting: the same measure for `S=C(NCc1ccc2[nH]c3c(c2c1)CCCC3)Nc1ccccc1`: 37.4% (inactive).
For the compound `CCOC(=O)C(C)N1C(=O)S/C(=C/c2cc(C)n(-c3ccccn3)c2C)C1=O` (stereo not given), the “activity change, negative = inhibition” value is -21.2% (inactive).
With `COc1ccc(NC(=O)/C(C#N)=C\c2cc(C)n(-c3ccc4c(c3)OCO4)c2C)cc1`, the Potency was 2.31 µM (active).
Same read-out and setting: to `COc1ccc(CNC(=O)/C(C#N)=C/c2cccc(OC)c2OC)cc1` belongs 18.4 µM (active).
On the same count and under the same terms, to `S=c1nc2ccccc2c2nc(-c3ccccc3)[nH]n12` belongs 23.1 µM (active).
Take `Cc1ccc(-c2ccccc2NC(=O)CS(=O)CC(=O)Nc2ccc(C)c(Cl)c2)o1` (stereo not given): the “activity change, negative = inhibition” value was -5.18% (inactive).
Turning to `CCN(c1cccc(C)c1)S(=O)(=O)c1ccc(-c2cc(C)no2)s1`, the Potency is 16.4 µM (active).
Still for that read-out and setting: the same measure for `CCOc1ncccc1C(=O)N1CCN(c2cc(Cl)ccc2C)CC1`: 8.2 µM (active).
As for `COc1ccc(/C(C)=N/Nc2nc3ccccc3nc2C)cc1OC`, the “activity change, negative = inhibition” value was -8.71% (inactive).
On to `O=C1OCC2=C1C(c1ccc(F)cc1)c1cc3c(cc1N2)OCO3` (stereo not given), for which the Potency is 0.116 µM (active).
Still for that read-out and setting: the same measure for `N#Cc1ccc(-c2cccs2)nc1SCc1cccnc1`: 16.4 µM (active); for `Cc1ccc2nc(NC(=O)c3ccccn3)sc2c1`: 1.16 µM (active).
Consider `COc1cc(OC)c2c(-c3cccc(-c4ccc(NC(C)=O)cc4)c3)cc(=O)oc2c1`, for which the Potency is 2.59 µM (active).
On to `Cc1nnc2ccc(-c3ccc(NS(=O)(=O)c4ccccc4[N+](=O)[O-])cc3)nn12`, for which the Potency is 20.6 µM (active).
Take `O=C1N/C(=C/c2ccc(N3CCOCC3)o2)C(=O)N1c1ccccc1`: the Potency is 16.4 µM (active).
On to `O=C(Oc1c(CN2CCOCC2)cc(Cl)c2cccnc12)c1ccc(F)cc1`, for which the “activity change, negative = inhibition” value was -3.49% (inactive).
In the case of `CNC(=S)N/N=C/c1ccco1`, the “activity change, negative = inhibition” value was -5.71% (inactive).
As for `COc1ccc(C(=O)N[C@H](C(=O)Nc2nc3ccccc3[nH]2)C(C)C)cc1`, the Potency is 5.8 µM (active).
On to `Oc1cccc(/C=N/Nc2ccc(Cl)nn2)c1O`, for which the Potency was 14.6 µM (active).
`CCCNS(=O)(=O)c1cccc(C(=O)OCc2cc(=O)oc3cc(OC)ccc23)c1`: the Potency is 9.2 µM (active).
For `COc1cccc(N2CCN(C(=O)c3ccc(CS(=O)c4ccccc4Cl)o3)CC2)c1` (stereo not given), the Potency is 1.84 µM (active).
For the compound `NC(=S)NN=C1c2ccccc2-c2ccccc21`, the “activity change, negative = inhibition” value is 5.84% (inactive).
For the compound `CCOc1ccc(S(=O)(=O)N(CC(=O)NN=C2CCN(C)CC2)c2ccc(C)cc2)cc1`, the “activity change, negative = inhibition” value was -1.14% (inactive).
For `Nc1ncnc2c1ncn2[C@@H]1O[C@H](COP(=O)(O)O)[C@@H](O)[C@H]1O`, the “activity change, negative = inhibition” value is 110% (inactive).
As to `N#CC(C(=S)Nc1ccccc1)c1nc2ccccc2[nH]1` (stereo not given), the “activity change, negative = inhibition” value is 21.6% (inactive).
Still for that read-out and setting: to `Cc1csc(NC(=S)Nc2cccc(Cl)c2)n1` belongs -5.57% (inactive).
Consider `Cc1onc(-c2ccccc2)c1-c1nc2cc(Cl)ccc2c(=O)o1`, for which the Potency was 2.31 µM (active).
Turning to `CCOc1cc(C(=O)N/N=C/C2CC=CCC2)cc(OCC)c1OCC` (stereo not given), the “activity change, negative = inhibition” value is -4.55% (inactive).
As to `C/C(CCC(C)C)=N\NC(=O)COc1ccccc1-c1ccccc1`, the “activity change, negative = inhibition” value is -6.47% (inactive).
With `Cc1ccc(/C=N/NC(=O)C2COc3ccccc3O2)s1` (stereo not given), the Potency is 23.1 µM (active).
For `Cc1ccc(-n2cc(CNCCc3ncc(C)[nH]3)c(-c3ccc(F)cc3)n2)cc1`, the “activity change, negative = inhibition” value was -19.7% (inactive).
Consider `COc1cc2c(c(OC)c1OC)C(c1ccc(C)cc1)CC(=O)O2` (stereo not given), for which the “activity change, negative = inhibition” value is 31.1% (inactive).
With `O=c1cnnc(N/N=C/C2CC=CCC2)[nH]1` (stereo not given), the “activity change, negative = inhibition” value was -5.08% (inactive).
For the compound `Oc1ccc(NCc2cccc(OCc3ccccc3)c2)cc1`, the “activity change, negative = inhibition” value is -5.22% (inactive).
`CCOc1ccc(S(=O)(=O)Nc2cc(OC)ccc2OC)cc1`: the Potency is 4.61 µM (active).
On the same count and under the same terms, to `COc1ccc(-c2cccc(-c3cc(=O)oc4cc(OC)cc(OC)c34)c2)cc1` belongs 1.16 µM (active); to `COc1cc(OC)c2c(-c3cccc(-c4ccc(N(C)C)cc4)c3)cc(=O)oc2c1`, 2.06 µM (active).
The same measure, in the same setting: to `COc1cc(OC)c2c(-c3cccc(-c4ccc(OC)c(F)c4)c3)cc(=O)oc2c1` belongs 1.16 µM (active).
With `CCOc1cc(C(=O)N/N=C/C(Br)=C/c2ccccc2)cc(OCC)c1OCC`, the Potency is 2.59 µM (active).
Regarding `COc1cc(OC)c2c(-c3cccc(-c4sccc4C(C)=O)c3)cc(=O)oc2c1`, the Potency was 5.17 µM (active).
Turning to `COc1ccc2c(c1)C(C)=CC(C)(C)N2S(=O)(=O)c1ccc(NC(C)=O)cc1`, the Potency is 3.26 µM (active).
For `CCNC(=O)[C@H]1O[C@@H](n2cnc3c(N)nc(NCCc4ccc(CCC(=O)O)cc4)nc32)[C@H](O)[C@@H]1O`, the Potency was 0.0731 µM (active).
Take `CCN(CC)c1ccc(NC(=O)c2cc(OC)cc(OC)c2)c(C)c1`: the Potency was 6.51 µM (active).
On the same count and under the same terms, to `COc1ccc(COC(=O)c2cc([N+](=O)[O-])ccc2N2CCOCC2)cc1F` belongs 0.092 µM (active); to `CCOC(=O)c1c(C)c(C(=O)OCC)n(C)c1C`, 6.51 µM (active).
Regarding `CCOc1ccc(S(=O)(=O)NCc2ccccn2)cc1NC(=O)c1ccccc1F`, the Potency is 8.2 µM (active).
Consider `C/C(=N\NC(=O)COc1ccc(C(C)(C)C)cc1)c1ccc(N2CCOCC2)cc1`, for which the “activity change, negative = inhibition” value was -11.3% (inactive).
For `COc1cc(OC)c2c(-c3cccc(-c4cccc(N)c4)c3)cc(=O)oc2c1`, the Potency was 6.51 µM (active).
The same measure, in the same setting: the same measure for `COc1cc(OC)c2c(-c3cccc(-c4ccc(O)cc4)c3)cc(=O)oc2c1`: 2.59 µM (active).
